This is an account of results in PubChem BioAssay (EPA / NIEHS).

Where a structure was tested more than once in an assay, its records may differ in their call. Activity calls are given as the source filed them. Rule for the calls: active = hit-call score of the fitted dose curve at least 0.9, where 1 is the maximum; inactive = score below 0.9.

Read-out in experiment [1]: Tissue plasminogen activator (tPA), PLAT (gene 5327)
Description: BSK_BE3C_tPA: BioMAP Diversity Plus: BE3C Assay for Tissue plasminogen activator (tPA) Biomarker Activity (AID 2283041).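 Note: tPA level quantified by ELISA one day after compound addition.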 The settings on record: primary human bronchial epithelial cells; actives raise or lower the signal. The method in brief: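 Human primary bronchial epithelial cells were dosed with chemical and tPA biomarker levels measured by ELISA 24 hours later. Activity was fitted bidirectionally against DMSO as negative control and baseline.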

Read-out in experiment [2]: Interleukin-8 (IL8), CXCL8 (gene 3576)
Description: BSK_CASM3C_IL8: BioMAP Diversity Plus: CASM3C Assay for Interleukin-8 (IL8) Biomarker Activity (AID 2283042).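 Note: IL-8 protein level quantified by ELISA.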 Particulars: primary human coronary artery smooth muscle cells; actives raise or lower the signal.

Read-out in experiment [3]: Human Leukocyte Antigen - DR isotype (HLADR), HLA-DRA (gene 3122)
Kind of experiment: BSK_CASM3C_HLADR: BioMAP Diversity Plus: CASM3C Assay for Human Leukocyte Antigen - DR isotype (HLADR) Biomarker Activity (AID 2283043).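 Note: cell-surface HLA-DR protein level quantified by ELISA.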 Particulars: primary human coronary artery smooth muscle cells; actives raise or lower the signal.

Read-out in experiment [4]: Macrophage colony-stimulating factor (MCSF), CSF1 (gene 1435)
Kind of experiment: BSK_CASM3C_MCSF: BioMAP Diversity Plus: CASM3C Assay for Macrophage colony-stimulating factor (MCSF) Biomarker Activity (AID 2283044).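 Note: M-CSF protein amount quantified by ELISA after 24 h exposure.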 The settings on record: primary human coronary artery smooth muscle cells; actives raise or lower the signal.

Read-out in experiment [5]: Low-density lipoprotein receptor (LDLR), LDLR (gene 3949)
Description: BSK_CASM3C_LDLR: BioMAP Diversity Plus: CASM3C Assay for Low-density lipoprotein receptor (LDLR) Biomarker Activity (AID 2283045).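 Note: LDLR protein level on the cell surface quantified by ELISA.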 Particulars: primary human coronary artery smooth muscle cells; actives raise or lower the signal.

Read-out in experiment [6]: Monocyte Chemoattractant Protein-1 (MCP1), CCL2 (gene 6347)
Description: BSK_CASM3C_MCP1: BioMAP Diversity Plus: CASM3C Assay for Monocyte Chemoattractant Protein-1 (MCP1) Biomarker Activity (AID 2283046).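 Note: MCP-1 level quantified by ELISA 24 h after dosing.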 Particulars: primary human coronary artery smooth muscle cells; actives raise or lower the signal.

A short description of experiment [7]: BSK_CASM3C_Proliferation: Cell Proliferation Assessment in the BioMAP Diversity Plus: CASM3C Assay (AID 2283047).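 Note: sulforhodamine B total protein stain as relative cell number at 560 nm; sub-confluent cells exposed 48 h before staining; fitted both ways against DMSO so gain or loss of cell number.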 The settings on record: primary human coronary artery smooth muscle cells.
Read-out in experiment [8]: Monokine induced gamma interferon (MIG), CXCL9 (gene 4283)
Kind of experiment: BSK_CASM3C_MIG: BioMAP Diversity Plus: CASM3C Assay for Monokine induced gamma interferon (MIG) Biomarker Activity (AID 2283048).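 Note: MIG protein level measured by ELISA.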 Particulars: primary human coronary artery smooth muscle cells; actives raise or lower the signal.

Read-out in experiment [9]: serum amyloid A (SAA), SAA1 (gene 6288)
Description: BSK_CASM3C_SAA: BioMAP Diversity Plus: CASM3C Assay for serum amyloid A (SAA) Biomarker Activity (AID 2283049).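 Note: SAA protein level quantified by ELISA.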 The settings on record: primary human coronary artery smooth muscle cells; actives raise or lower the signal.

Experiment [10] in a line: BSK_CASM3C_SRB: Viability Assessment in the BioMAP Diversity Plus: CASM3C Assay (AID 2283050).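 Note: total protein by SRB staining as cytotoxicity measure in parallel cultures.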 The settings on record: primary human coronary artery smooth muscle cells.
Read-out in experiment [11]: Thrombomodulin, THBD (gene 7056)
Kind of experiment: BSK_CASM3C_Thrombomodulin: BioMAP Diversity Plus: CASM3C Assay for Thrombomodulin Biomarker Activity (AID 2283051).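 Note: thrombomodulin protein level measured by ELISA 24 h after dosing.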 Particulars: primary human coronary artery smooth muscle cells; actives raise or lower the signal.

Read-out in experiment [12]: Tissue Factor, F3 (gene 2152)
Kind of experiment: BSK_CASM3C_TissueFactor: BioMAP Diversity Plus: CASM3C Assay for Tissue Factor Biomarker Activity (AID 2283052).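 Note: cell surface tissue factor protein level read by ELISA.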 The settings on record: primary human coronary artery smooth muscle cells; actives raise or lower the signal.

Read-out in experiment [13]: Interferon-gamma inducible Protein 10 (IP10), CXCL10 (gene 3627)
Description: BSK_hDFCGF_IP10: BioMAP Diversity Plus: hDFCGF Assay for Interferon-gamma inducible Protein 10 (IP10) Biomarker Activity (AID 2283053). Particulars: primary human foreskin fibroblasts; actives raise or lower the signal. In a few lines:
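Human foreskin fibroblast primary cells (hDFCGF system) were dosed with chemical and assayed at 24 h; IP-10 measured by ELISA. Activity fitted bidirectionally relative to DMSO negative control as baseline.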

Read-out in experiment [14]: Urokinase-type plasminogen activator receptor (uPAR), PLAUR (gene 5329)
Kind of experiment: BSK_CASM3C_uPAR: BioMAP Diversity Plus: CASM3C Assay for Urokinase-type plasminogen activator receptor (uPAR) Biomarker Activity (AID 2283054).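 Note: cell-surface uPAR protein level quantified by ELISA.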 Particulars: primary human coronary artery smooth muscle cells; actives raise or lower the signal.

Read-out in experiment [15]: Vascular cell adhesion molecule 1 (VCAM1), VCAM1 (gene 7412)
Description: BSK_CASM3C_VCAM1: BioMAP Diversity Plus: CASM3C Assay for Vascular cell adhesion molecule 1 (VCAM1) Biomarker Activity (AID 2283055).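 Note: VCAM-1 protein level quantified by ELISA on the cells.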 The settings on record: primary human coronary artery smooth muscle cells; actives raise or lower the signal.

Read-out in experiment [16]: Collagen III, COL3A1 (gene 1281)
Kind of experiment: BSK_hDFCGF_CollagenIII: BioMAP Diversity Plus: hDFCGF Assay for Collagen III Biomarker Activity (AID 2283056). The settings on record: primary human foreskin fibroblasts; actives raise or lower the signal. In a few lines: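 Response relative to DMSO, fitted in both directions, reflects ELISA-measured collagen III in human primary skin fibroblasts 24 h after compound addition.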

Read-out in experiment [17]: Epidermal growth factor receptor (EGFR), EGFR (gene 1956)
Description: BSK_hDFCGF_EGFR: BioMAP Diversity Plus: hDFCGF Assay for Epidermal growth factor receptor (EGFR) Biomarker Activity (AID 2283057). The settings on record: primary human foreskin fibroblasts; actives raise or lower the signal. The method in brief:
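Primary human foreskin fibroblasts were exposed to compound for 24 h, after which cell-surface EGFR was quantified by ELISA. Activity was fitted bidirectionally against the DMSO negative control as baseline.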

Read-out in experiment [18]: Interleukin-8 (IL8), CXCL8 (gene 3576)
Kind of experiment: BSK_hDFCGF_IL8: BioMAP Diversity Plus: hDFCGF Assay for Interleukin-8 (IL8) Biomarker Activity (AID 2283058). Particulars: primary human foreskin fibroblasts; actives raise or lower the signal. In a few lines: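 Fibroblast monolayers (human foreskin, hDFCGF) received test chemical for 24 h before ELISA detection of IL-8; either increases or decreases relative to DMSO count as activity.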

Experiment [19] in a line: BSK_hDFCGF_Proliferation: Cell Proliferation Assessment in the BioMAP Diversity Plus: hDFCGF Assay (AID 2283059).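 Note: curves fitted for both rise and fall of signal versus DMSO baseline.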 The settings on record: primary human foreskin fibroblasts. In a few lines: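 Total protein read at 560 nm after 0.1% SRB staining of TCA-fixed human skin fibroblasts, […]. Activity is fitted in both directions relative to DMSO as baseline.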

Read-out in experiment [20]: Macrophage colony-stimulating factor (MCSF), CSF1 (gene 1435)
Description: BSK_hDFCGF_MCSF: BioMAP Diversity Plus: hDFCGF Assay for Macrophage colony-stimulating factor (MCSF) Biomarker Activity (AID 2283060). Particulars: primary human foreskin fibroblasts; actives raise or lower the signal. The method in brief:
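fibroblasts (human foreskin, primary), 24 h post-dose; M-CSF by ELISA; bidirectional fit, DMSO = baseline.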

The AC50 is the midpoint of the concentration-response curve, whichever way the signal moves. For the molecule `O=S(=O)(O)C(F)(F)C(F)(F)C(F)(F)C(F)(F)F`, the result in experiment [1], in experiment [2], in experiment [3], in [4], in [5] and in [6] was inactive. The outcome in [7], in experiment [8], in [9], in experiment [10], in experiment [11] and in experiment [12] was inactive. The outcome in experiment [13], in experiment [14], in experiment [15], in [16], in [17] and in experiment [18] was inactive. Moreover, the outcome in experiment [19] and in [20] was inactive. In addition, the AC50 in experiment [9] is 0.558 µM (active).
`CC#Cc1cc(C)nc(Nc2ccccc2)n1`: the outcome in experiment [1], in [2], in experiment [3], in experiment [4], in [5] and in experiment [6] was inactive. In addition, the result in experiment [7], in experiment [8], in experiment [9], in experiment [10], in [11] and in experiment [12] was inactive. For the same molecule, the result in [13], in [14], in experiment [15], in [16], in experiment [17] and in experiment [18] was inactive. Moreover, the outcome in [19] and in [20] was inactive.
In the case of `CCOP(=S)(OCC)SCSC(C)(C)C`, the result in experiment [1], in [2], in [3], in [5], in experiment [6] and in experiment [7] was inactive. In addition, the result in experiment [8], in [9], in experiment [10], in [11], in [12] and in experiment [13] was inactive. Also, the result in experiment [14], in experiment [15], in experiment [16], in [17], in [18] and in [19] was inactive. Besides, the result in experiment [20] was inactive. In [4], the AC50 is 2.51 µM (active).
With `CCCCCCCCOC(=O)c1ccccc1C(=O)OCCCCCCCC`, the outcome in experiment [1], in [2], in [3], in experiment [4], in experiment [5] and in experiment [6] was inactive. Further, the outcome in experiment [7], in experiment [8], in experiment [9], in experiment [10], in experiment [11] and in experiment [12] was inactive. For the same molecule, the result in experiment [13], in experiment [14], in [15], in experiment [16], in [17] and in [18] was inactive. The outcome in experiment [19] and in [20] was inactive.
With `CC(C)(O)C(=O)Nc1ccc([N+](=O)[O-])c(C(F)(F)F)c1`, the outcome in [1], in experiment [2], in experiment [3], in experiment [4], in experiment [5] and in experiment [6] was inactive. For the same molecule, the outcome in experiment [7], in experiment [8], in [9], in experiment [10], in experiment [11] and in experiment [12] was inactive. Besides, the result in [13], in [14], in experiment [15], in experiment [16], in experiment [17] and in [18] was inactive. Besides, the result in experiment [19] and in [20] was inactive.
